Measured values from PubChem BioAssay (NCI).
The panel holds about 83,000 compounds, 20% with a hit somewhere; the sample as a whole holds those more often.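 96-well plates, one dose, 48 hours. Percent growth reported; active if below 10.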 A number with no mark means an inactive call. The source made the active and inactive calls.

The compounds below were run on CCRF-CEM leukemia (assay: NCI-60 one-dose screen, 48 h (100 = growth as untreated, 0 = no growth, -100 = all killed)). Conditions: 10 µM unless noted.

Compound	growth
CCN(CC)CCOc1nc2c3ccc(Cl)cc3nn2c2ccccc12	30.6%
C=C(c1ccc(C(=O)O)cn1)c1cc2c(cc1C)C(C)(C)CCC2(C)C	83.5%
CCn1cc(C(=O)NN=C2CCCCCC2)c(=O)c2ccc(C)nc21	91.7%
Cc1c2cc[nH]c(=O)c2c(C)c2c1[nH]c1ccc(OC(=O)c3ccccc3)cc12	29.4%
C#Cc1cccc(Nc2nc3ccc([N+](=O)[O-])cc3nc2Nc2cccc(C#C)c2)c1	-33.9% (active)
COc1cccc(C(=O)OCC(O)C(=O)NC23CC4CC(CC(C4)C2)C3)c1 (centres undefined)	86.3%
COc1ccc2cc(Cn3cc[n+](Cc4ccc5ccccc5c4)c3)ccc2c1	20.2%
Cc1ccc(C(=O)c2ccc(CC(=O)N/N=C/c3ccc(O)cc3O)n2C)cc1	16.8%
O=C(Nc1ccccc1)c1sc(-c2ccccc2)cc1O	96.7%
COC(=O)c1ccc2c(c1)c1c(C)c3ccncc3c(C)c1n2C	30.4%
O=C(O)c1cccc(N/C=C/C(=O)c2cc3cc(Br)ccc3oc2=O)c1	101%
O=C(N/N=C/c1ccc([N+](=O)[O-])cc1)c1ccc2nc(-c3ccc(Cl)cc3)[nH]c2c1	9.87% (active)
CCCCN1C(=O)/C(=c2\sc3n(c2=O)NC2C(N=3)N(CC)C(=O)N2CC)c2ccccc21 (centres undefined)	26.1%
CNCc1cccc2c1OCCOCCN(C)C(=O)CN(C)S(=O)(=O)c1ccc(cc1)-c1cnc(N)c(n1)C(=O)N2	-18.4% (active)
